Laboratory results from the supplement of paper PMC3842684.

The compounds below were run on P. falciparum NF54-pfs16-GFP early (I-III) stage gametocytes (assay: relative % inhibition of viable gametocyte number; higher = more gametocytocidal). Conditions: 0.5 µM; stage: early (I-III) gametocyte; incubation 72 h.
Procedure, shortened: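 In 384-well poly-D-lysine imaging plates, NF54 pfs16-GFP gametocytes (magnet-isolated, early I/IIa on day 2 or late on day 8; 10% parasitaemia, 0.1% haematocrit) received compound in duplicate at 5 or 0.5 µM. Plates stood 72 h at 37°C in 5% CO2 and 5% O2, then overnight with MitoTracker Red before confocal imaging, where elongated GFP objects with MitoTracker signal above cut-off counted as viable. Relative inhibition was calculated against vehicle and positive-control wells on the same plate.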

Row | Compound | relative % inhibition
1 | O=C(NCC(c1ccsc1)N1CCCCCC1)c1ccc(C(F)(F)F)cc1 (centres undefined) | -5.22%
2 | COc1cc(C(=O)Nc2nc3c(cc4c5c(cccc53)CC4)s2)cc(OC)c1OC | 5.49%
3 | O=C(NCc1ccco1)C1CCN(S(=O)(=O)c2ccc(Cl)cc2)CC1 | 7.81%
4 | CCOC(=O)c1c(NC(=O)c2ccccc2)sc2c(O)c(CN(CC)CC)ccc12 | 28.6%
5 | CCOc1ccc(C=Cc2nc(=O)c3ccccc3o2)cc1 | 4.08%
6 | COc1ccc(C2N(C)c3ccccc3N2C)cc1 | 24.6%
7 | CCOc1ccc2nc(C)cc(Nc3ccc(N(C)C)cc3)c2c1 | 15.2%
8 | Cc1ccc(Nc2nc(N)c3ccccc3n2)cc1Cl | -26.6%
9 | CC(=O)c1sc(NC(=O)Nc2ccc(C)cc2C)nc1C | 30.3%
10 | CCc1c(C)c(=N)c2ccccc2n1C | -1.08%
11 | Cc1ccc(Cn2c(N3CCC(C(=O)NCc4cccs4)CC3)nc3ccccc32)cc1 | 10.4%
12 | Cc1cc(Nc2ccc(Cl)cc2)n2nc(C(F)(F)F)nc2n1 | 4.02%
13 | OC(CNC1CCCCC1)Cn1c2ccc(I)cc2c2cc(I)ccc21 (centres undefined) | 60.7%
14 | COc1ccc(N2CCN(C(CNC(=O)CC(C)(C)C)c3ccc4c(c3)OCO4)CC2)cc1 (centres undefined) | 31.4%
15 | O=C(Nc1ccc(-c2nc3cc(NC(=O)c4ccc(Cl)cc4)ccc3[nH]2)cc1)c1ccc(Cl)cc1 | 6.74%
16 | CN1CCN(c2c3c(c(C#N)c4nc5ccccc5n24)CCC3)CC1 | -35.3%
17 | Cc1cc(NC(=O)c2cccc(C(F)(F)F)c2)n(-c2nc(-c3ccc4c(c3)OCO4)cs2)n1 | -23.4%
18 | C=C(C)CCC(C)N1CCC(N2CCC(C(=O)NCCc3ccccc3)CC2)CC1 (centres undefined) | -2.27%
19 | Cc1ccc(-c2cc(C(=O)Nc3ccc(S(=O)(=O)N4CCCCC4)cc3)[nH]n2)c(O)c1 | 18%
20 | COCCN(C(=O)Cc1cccs1)C(C(=O)NCc1ccc(OC)cc1)c1ccc(C(C)C)cc1 (centres undefined) | 25.1%

Same assay, conditions: 5 µM; stage: early (I-III) gametocyte; incubation 72 h

Row | Compound | relative % inhibition
21 | COc1ccc(Nc2nc(NCc3ccccc3)c3ccccc3n2)cc1 | 98.1%
22 | CCOc1cc2c(cc1OCC)C(c1cc(Cl)c(O)c(OCC)c1)NCC2 (centres undefined) | 94.7%
23 | CN(C)c1ccc(-c2nc3cc(N)ccc3[nH]2)cc1 | 18.8%
24 | COc1ccc(CCN2C(=O)c3[nH]nc(-c4cc(Cl)c(C)cc4O)c3C2c2ccccc2F)cc1 (centres undefined) | -0.844%
25 | N=c1c2ccccc2nnn1-c1cccc(C(F)(F)F)c1 | 17.4%
26 | CC(=O)c1ccc(NC(=O)CSc2nc(-c3ccccc3Cl)ns2)cc1 | 39.1%
27 | Cc1ccc(C)c(Cn2c(N3CCC(C(=O)NCc4cccs4)CC3)nc3ccccc32)c1 | 39.4%
28 | CCN(CC)CCNc1ncnc2c1[nH]c1ccc(Br)cc12 | 61.4%
29 | C[n+]1c2ccccc2nc2ccc(NCCO)cc21 | 0.402%
30 | O=C(Nc1ccc(N2CCN(Cc3ccccc3)CC2)cc1)c1cccs1 | 6.41%
31 | Cc1cccc(-n2ncc3c(=O)[nH]c(-n4nc(C)cc4NC(=O)c4cc5ccccc5o4)nc32)c1 | 49%
32 | COc1cc(-c2nc(-c3ccccc3)c(-c3ccccc3)[nH]2)cc(OC)c1O | 29.3%
33 | CCOc1ccccc1CN1CCc2nc3cc(C(C)(C)C)nn3c(O)c2C1 | -4.88%
34 | CCN(CC)CCNc1ccnc2cc3ccccc3cc12 | 100%
35 | CCCCC(O)(c1ccc(Cl)cc1)C(CN1CCOCC1)c1ccc(Cl)cc1 (centres undefined) | 92.5%
36 | c1ccc(-c2ccc(-c3nc4ccccc4[nH]3)cc2)cc1 | -6.39%
37 | CC1CN(C(=O)c2sc3ccccc3c2Cl)CC(C)O1 (centres undefined) | 1.13%
38 | CC(C)(C)CC(C)(C)NCC(O)COc1ccc(Cl)cc1Cl (centres undefined) | 92.4%
39 | O=C(NCC(c1ccsc1)N1CCCCCC1)c1ccc(C(F)(F)F)cc1 (centres undefined) | 0.803%
40 | COc1cc(C(=O)Nc2nc3c(cc4c5c(cccc53)CC4)s2)cc(OC)c1OC | 13.9%
41 | O=C(NCc1ccco1)C1CCN(S(=O)(=O)c2ccc(Cl)cc2)CC1 | 3.24%
42 | CCOC(=O)c1c(NC(=O)c2ccccc2)sc2c(O)c(CN(CC)CC)ccc12 | 94.9%
43 | CCOc1ccc(C=Cc2nc(=O)c3ccccc3o2)cc1 | 22.2%
44 | COc1ccc(C2N(C)c3ccccc3N2C)cc1 | 30.9%
45 | CCOc1ccc2nc(C)cc(Nc3ccc(N(C)C)cc3)c2c1 | -42.1%
46 | Cc1ccc(Nc2nc(N)c3ccccc3n2)cc1Cl | 24.5%
47 | CC(=O)c1sc(NC(=O)Nc2ccc(C)cc2C)nc1C | 63.7%
48 | CCc1c(C)c(=N)c2ccccc2n1C | 8.52%
49 | Cc1ccc(Cn2c(N3CCC(C(=O)NCc4cccs4)CC3)nc3ccccc32)cc1 | 35.6%
